According to the supplement of paper PMC9262897, “Low-cost anti-mycobacterial drug discovery using engineered E. coli” (Nature Communications, 2022):
Counter-ions that a name gives are not always drawn. ± gives the standard deviation of the averaged measurements.

Test system: E. coli TESEC Mtb Asd
Experiment: growth (OD600 after 10 h); higher = more growth (less inhibition)
Settings: arabinose induction (level): High; compound 0.1 mM; raw OD600 reference: median of DMSO wells 0.331, cell-free background 0.041
Description: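 TESEC E. coli strains in which the native enzyme is deleted and replaced by arabinose-inducible Mtb Asd, DapB, CysH or TrpD, each grown in its selective medium. Strains were screened against the Prestwick library at 0.1 mM and 1% DMSO in 384-well format at low and high arabinose induction. Growth is read as OD600 after 10 h in triplicate.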

Row | SMILES | growth
1 | CC(C)c1ccc2oc3nc(N)c(C(=O)O)cc3c(=O)c2c1 [Amlexanox] | 0.3928 ± 0.003
2 | CCC1=C(C)CN(C(=O)NCCc2ccc(S(=O)(=O)NC(=O)N[C@H]3CC[C@H](C)CC3)cc2)C1=O [Glimepiride] | 0.338 ± 0.064
3 | CCOc1ccc2ccccc2c1C(=O)N[C@@H]1C(=O)N2[C@@H]1SC(C)(C)[C@@H]2C(=O)O [Nafcillin sodium salt monohydrate] | 0.43 ± 0.048
4 | S=c1[nH]cnc2nc[nH]c12 [Mercaptopurine] | 0.176 ± 0.021
5 | O=C(O)c1cccnc1 [Niacin] | 0.397 ± 0.019
6 | CC(=O)OCC(=O)[C@@]1(O)CC[C@H]2[C@@H]3CCC4=CC(=O)C=C[C@]4(C)[C@@]3(F)[C@@H](O)C[C@@]21C [Isoflupredone acetate] | 0.348 ± 0.046
7 | CCc1oc2ccccc2c1C(=O)c1cc(Br)c(O)c(Br)c1 [Benzbromarone] | 0.0473 ± 0.0012
8 | NS(=O)(=O)c1cc(Cl)c(Cl)c(S(N)(=O)=O)c1 [Dichlorphenamide] | 0.312 ± 0.027
9 | O=C(O)[C@H]1/C(=C/CO)O[C@@H]2CC(=O)N21 [Clavulanate potassium salt] | 0.535 ± 0.033
10 | COc1ccccc1OCCNCC(O)COc1cccc2[nH]c3ccccc3c12 (stereo not drawn) [Carvedilol] | 0.0533 ± 0.004
11 | CC(=O)N[C@@H](CS)C(=O)O [Acetylcysteine] | 0.437 ± 0.059
12 | CO[C@@]1(NC(=O)C2SC(=C(C(N)=O)C(=O)O)S2)C(=O)N2C(C(=O)O)=C(CSc3nnnn3C)CS[C@@H]21 (stereo partly drawn) [Cefotetan] | 0.0535 ± 0.0059
13 | CC(=O)O[C@H]1C(=O)[C@@]2(C)[C@H]([C@H](OC(=O)c3ccccc3)[C@]3(O)C[C@H](OC(=O)[C@H](O)[C@@H](NC(=O)c4ccccc4)c4ccccc4)C(C)=C1C3(C)C)[C@]1(OC(C)=O)CO[C@@H]1C[C@@H]2O [Paclitaxel] | 0.34 ± 0.051
14 | Nc1nc(=O)[nH]cc1F [Flucytosine] | 0.456 ± 0.025
15 | CN(C)CCC[C@@]1(c2ccc(F)cc2)OCc2cc(C#N)ccc21 [Escitalopram oxalate] | 0.297 ± 0.14
16 | CCOC(=O)OC(C)OC(=O)[C@@H]1N2C(=O)[C@@H](NC(=O)[C@H](N)c3ccccc3)[C@H]2SC1(C)C (stereo partly drawn) [Bacampicillin hydrochloride] | 0.237 ± 0.13
17 | CN1CCCN=C1/C=C/c1cccs1 [Pyrantel tartrate] | 0.347 ± 0.032
18 | CN1CCOC(c2ccccc2)c2ccccc2C1 (stereo not drawn) [Nefopam hydrochloride] | 0.187 ± 0.03
19 | c1ccc2c(CC3=NCCN3)cccc2c1 [Naphazoline hydrochloride] | 0.238 ± 0.042
20 | COc1cc(C)nc(-n2nc(C)cc2OC)n1 [Epirizole] | 0.342 ± 0.051

Row | SMILES | growth
21 | CCc1cccc2c3c([nH]c12)C(CC)(CC(=O)O)OCC3 (stereo not drawn) [Etodolac] | 0.276 ± 0.027
22 | C[C@]12CC[C@@H]3c4ccc(O)cc4CC[C@H]3[C@@H]1C[C@@H](O)[C@@H]2O [Estriol] | 0.221 ± 0.043
23 | N#Cc1ccc(C(c2ccc(C#N)cc2)n2cncn2)cc1 [Letrozole] | 0.243 ± 0.06
24 | Cc1cc(C2CCCCC2)n(O)c(=O)c1 [Ciclopirox ethanolamine] | 0.0544 ± 0.0014
25 | CC(=O)/N=c1/sc(S(N)(=O)=O)nn1C [Methazolamide] | 0.342 ± 0.034
26 | CC(C)NC[C@H](O)COc1ccc(CC(N)=O)cc1 [(S)-(-)-Atenolol] | 0.287 ± 0.095
27 | COc1cc(OC)c(C(=O)CCCN2CCCC2)c(OC)c1 [Buflomedil hydrochloride] | 0.274 ± 0.033
28 | CCN1CCC[C@H]1CNC(=O)c1c(OC)ccc(Br)c1OC [Remoxipride Hydrochloride] | 0.288 ± 0.032
29 | CN(C)c1nc(N(C)C)nc(N(C)C)n1 [Altretamine] | 0.475 ± 0.017
30 | Nc1ccn([C@@H]2O[C@H](CO)[C@@H](O)[C@@H]2O)c(=O)n1 [Cytarabine] | 0.309 ± 0.032
31 | CC(N)C12CC3CC(CC(C3)C1)C2 (stereo not drawn) [Rimantadine Hydrochloride] | 0.209 ± 0.019
32 | Cn1c(=O)c2nc[nH]c2n(C)c1=O [Theophylline monohydrate] | 0.4904 ± 0.0049
33 | O=C(O)c1ccccc1OP(=O)(O)O [Fosfosal] | 0.349 ± 0.051
34 | COC(=O)Nc1nc2cc(C(=O)c3ccccc3)ccc2[nH]1 [Mebendazole] | 0.306 ± 0.021
35 | O=c1[nH]cc(F)c(=O)[nH]1 [5-fluorouracil] | 0.193 ± 0.013
36 | CCc1nn(CCCN2CCN(c3cccc(Cl)c3)CC2)c(=O)n1CCOc1ccccc1 [Nefazodone HCl] | 0.0498 ± 0.0029
37 | COc1cc(NC(C)CCCN)c2ncccc2c1 (stereo not drawn) [Primaquine diphosphate] | 0.0857 ± 0.0065
38 | CNS(=O)(=O)Cc1ccc2[nH]cc(CCN(C)C)c2c1 [Sumatriptan succinate] | 0.372 ± 0.026
39 | Cc1ccc(N(CC2=NCCN2)c2cccc(O)c2)cc1 [Phentolamine hydrochloride] | 0.252 ± 0.065

Same assay, conditions: arabinose induction (level): Low; compound 0.1 mM; raw OD600 reference: median of DMSO wells 0.417, cell-free background 0.041

Row | SMILES | growth
40 | CC(C)c1ccc2oc3nc(N)c(C(=O)O)cc3c(=O)c2c1 [Amlexanox] | 0.23 ± 0.056
41 | CCC1=C(C)CN(C(=O)NCCc2ccc(S(=O)(=O)NC(=O)N[C@H]3CC[C@H](C)CC3)cc2)C1=O [Glimepiride] | 0.439 ± 0.052
42 | CCOc1ccc2ccccc2c1C(=O)N[C@@H]1C(=O)N2[C@@H]1SC(C)(C)[C@@H]2C(=O)O [Nafcillin sodium salt monohydrate] | 0.439 ± 0.043
43 | S=c1[nH]cnc2nc[nH]c12 [Mercaptopurine] | 0.167 ± 0.01
44 | O=C(O)c1cccnc1 [Niacin] | 0.461 ± 0.0099
45 | CC(=O)OCC(=O)[C@@]1(O)CC[C@H]2[C@@H]3CCC4=CC(=O)C=C[C@]4(C)[C@@]3(F)[C@@H](O)C[C@@]21C [Isoflupredone acetate] | 0.413 ± 0.056
46 | CCc1oc2ccccc2c1C(=O)c1cc(Br)c(O)c(Br)c1 [Benzbromarone] | 0.0482 ± 0.002
47 | NS(=O)(=O)c1cc(Cl)c(Cl)c(S(N)(=O)=O)c1 [Dichlorphenamide] | 0.456 ± 0.038
48 | O=C(O)[C@H]1/C(=C/CO)O[C@@H]2CC(=O)N21 [Clavulanate potassium salt] | 0.387 ± 0.062
49 | COc1ccccc1OCCNCC(O)COc1cccc2[nH]c3ccccc3c12 (stereo not drawn) [Carvedilol] | 0.0496 ± 0.0017
50 | CC(=O)N[C@@H](CS)C(=O)O [Acetylcysteine] | 0.393 ± 0.017
51 | CO[C@@]1(NC(=O)C2SC(=C(C(N)=O)C(=O)O)S2)C(=O)N2C(C(=O)O)=C(CSc3nnnn3C)CS[C@@H]21 (stereo partly drawn) [Cefotetan] | 0.048 ± 0.0045
52 | CC(=O)O[C@H]1C(=O)[C@@]2(C)[C@H]([C@H](OC(=O)c3ccccc3)[C@]3(O)C[C@H](OC(=O)[C@H](O)[C@@H](NC(=O)c4ccccc4)c4ccccc4)C(C)=C1C3(C)C)[C@]1(OC(C)=O)CO[C@@H]1C[C@@H]2O [Paclitaxel] | 0.385 ± 0.079
53 | Nc1nc(=O)[nH]cc1F [Flucytosine] | 0.492 ± 0.026
54 | CN(C)CCC[C@@]1(c2ccc(F)cc2)OCc2cc(C#N)ccc21 [Escitalopram oxalate] | 0.398 ± 0.064
55 | CCOC(=O)OC(C)OC(=O)[C@@H]1N2C(=O)[C@@H](NC(=O)[C@H](N)c3ccccc3)[C@H]2SC1(C)C (stereo partly drawn) [Bacampicillin hydrochloride] | 0.325 ± 0.034
56 | CN1CCCN=C1/C=C/c1cccs1 [Pyrantel tartrate] | 0.416 ± 0.039
57 | CN1CCOC(c2ccccc2)c2ccccc2C1 (stereo not drawn) [Nefopam hydrochloride] | 0.401 ± 0.045
58 | c1ccc2c(CC3=NCCN3)cccc2c1 [Naphazoline hydrochloride] | 0.333 ± 0.048
59 | COc1cc(C)nc(-n2nc(C)cc2OC)n1 [Epirizole] | 0.465 ± 0.042

Row | SMILES | growth
60 | CCc1cccc2c3c([nH]c12)C(CC)(CC(=O)O)OCC3 (stereo not drawn) [Etodolac] | 0.267 ± 0.017
61 | C[C@]12CC[C@@H]3c4ccc(O)cc4CC[C@H]3[C@@H]1C[C@@H](O)[C@@H]2O [Estriol] | 0.264 ± 0.034
62 | N#Cc1ccc(C(c2ccc(C#N)cc2)n2cncn2)cc1 [Letrozole] | 0.356 ± 0.086
63 | Cc1cc(C2CCCCC2)n(O)c(=O)c1 [Ciclopirox ethanolamine] | 0.0525 ± 0.0041
64 | CC(=O)/N=c1/sc(S(N)(=O)=O)nn1C [Methazolamide] | 0.447 ± 0.02
65 | CC(C)NC[C@H](O)COc1ccc(CC(N)=O)cc1 [(S)-(-)-Atenolol] | 0.343 ± 0.051
66 | COc1cc(OC)c(C(=O)CCCN2CCCC2)c(OC)c1 [Buflomedil hydrochloride] | 0.335 ± 0.064
67 | CCN1CCC[C@H]1CNC(=O)c1c(OC)ccc(Br)c1OC [Remoxipride Hydrochloride] | 0.445 ± 0.015
68 | CN(C)c1nc(N(C)C)nc(N(C)C)n1 [Altretamine] | 0.436 ± 0.037
69 | Nc1ccn([C@@H]2O[C@H](CO)[C@@H](O)[C@@H]2O)c(=O)n1 [Cytarabine] | 0.305 ± 0.02
70 | CC(N)C12CC3CC(CC(C3)C1)C2 (stereo not drawn) [Rimantadine Hydrochloride] | 0.497 ± 0.07
71 | Cn1c(=O)c2nc[nH]c2n(C)c1=O [Theophylline monohydrate] | 0.455 ± 0.0057
72 | O=C(O)c1ccccc1OP(=O)(O)O [Fosfosal] | 0.424 ± 0.097
73 | COC(=O)Nc1nc2cc(C(=O)c3ccccc3)ccc2[nH]1 [Mebendazole] | 0.398 ± 0.078
74 | O=c1[nH]cc(F)c(=O)[nH]1 [5-fluorouracil] | 0.238 ± 0.015
75 | CCc1nn(CCCN2CCN(c3cccc(Cl)c3)CC2)c(=O)n1CCOc1ccccc1 [Nefazodone HCl] | 0.0479 ± 0.0011
76 | COc1cc(NC(C)CCCN)c2ncccc2c1 (stereo not drawn) [Primaquine diphosphate] | 0.0611 ± 0.0046
77 | CNS(=O)(=O)Cc1ccc2[nH]cc(CCN(C)C)c2c1 [Sumatriptan succinate] | 0.503 ± 0.03
78 | Cc1ccc(N(CC2=NCCN2)c2cccc(O)c2)cc1 [Phentolamine hydrochloride] | 0.377 ± 0.048
